Consider 24 compounds from PubChem BioAssay (NCATS).

Results filed as inconclusive are left out. The source made the active and inactive calls. Unless noted, the call rests on the fitted dose curve; in most records, active means well fitted curve in the direction sought with a large enough effect; inconclusive means small, poorly fitted or top-dose-only effect, or another doubt; inactive means no such curve, though single readings can be large; an effect the other way counts as inactive or inconclusive.

Test [1] concerns the target Muscarinic acetylcholine receptor M1 (Rattus norvegicus) (UniProt P08482). Put plainly: qHTS Assay for Antagonists of Acetylcholine Muscarinic M1 Receptor: Kinetic Measurement of Intracellular Calcium Response (AID 943). Further: nearly all actives have a fitted effect of over 75% in size. Further: potency means the concentration at half of the fitted maximal effect. In outline:
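Antagonism measured as reduction of carbachol-evoked (EC80, 100 nM final) calcium flux in rat M1-CHO cells after 10 min compound exposure. Fluo-4 signal read kinetically; ratio of maximal to basal fluorescence.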
Background: Quantitative high-throughput screening tests each substance at several concentrations.

Test [2] concerns the target Pyruvate kinase PKM (Homo sapiens) (UniProt P14618). Put plainly: qHTS Assay for Activators of Human Muscle Pyruvate Kinase (AID 954; active means well fitted curve in the direction sought with a large enough effect, not every such curve was filed as active;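 further: 0% = uninhibited enzyme and -100% = no enzyme or full thiadiazolimine inhibition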). In outline: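 PKM2, human, >95% pure, 0.1 nM; PEP 0.5 mM (Km), ADP 0.1 mM; 50 mM imidazole pH 7.2, 50 mM KCl, 0.01% Tween 20, 0.05% BSA; 1 h RT; luciferase luminescence readout.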
Test [3] addresses Alpha-galactosidase A (Homo sapiens) (UniProt P06280). Put plainly: Counterscreen for Glucocerebrosidase Inhibitors: qHTS Assay for Human alpha-Galactosidase at pH 4.5 (AID 992). Further: 0% is about no effect. In outline: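 Fluorogenic 4-MU alpha-D-galactoside (80 uM) hydrolysis, 2 nM enzyme, pH 4.5 citrate buffer + 0.005% Tween-20; 20 min RT; NaOH/glycine pH 10 stop; Ex365/Em440. Compounds titrated 0.7 nM–77 uM; Hill-equation AC50.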
(In general: Counterscreens check selectivity or assay interference.)

The target of test [4] is alpha-glucosidase (Oryza sativa, rice) (UniProt Q653V4). Put plainly: Counterscreen for Glucocerebrosidase Inhibitors: qHTS Assay for Rice alpha-Glucosidase at pH 5.0 (AID 997).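 Further: 0% = full activity with enzyme and -100% = basal without enzyme.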 In outline: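 Endpoint fluorogenic assay at pH 5.0: compounds (0.7 nM to 77 uM) titrated against 4 nM rice enzyme and 400 uM 4-MU-alpha-glucoside for 20 min at room temperature; NaOH/glycine stop, read ex 365/em 440 nm, Hill-fitted AC50.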

The target in test [5] is ATP-dependent 6-phosphofructokinase (Trypanosoma brucei brucei) (UniProt O15648). The experiment in a line: qHTS Assay to Find Inhibitors of T. brucei phosphofructokinase: hit validation (AID 492961).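 Further: luminescence reports ADP formed as PFK phosphorylates fructose-6-phosphate with ATP; on the % scale 0 is the no-effect control and ±100 the full control effect.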 In outline:
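Reaction: 0.1 M triethanolamine pH 8.0, 5 mM MgCl2, F6P 0.5 mM, ATP 0.1 mM, PFK 1.25 nM, 45 min RT. Read-out: ADP-Glo luminescence. Analysis: concentration-response fits, classed by r2 and efficacy.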

Test [6] in a line: qHTS profiling for inhibitors of Plasmodium falciparum proliferation (AID 504749).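 Further: 0% = DMSO vehicle and full inhibition = artemisinin control; nearly all actives have a fitted effect of over 60% in size.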 The note with it: P. falciparum in erythrocytes, SYBR Green DNA, 72 h, at 28.7 µM (top of the series). A digest of the protocol:
(§1)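 Quantitative HTS: compounds pinned into medium, infected erythrocytes added (0.3% parasitemia, 2.5% hematocrit), 72 h culture at 37 C under 5% CO2. Saponin/Triton lysis with SYBR Green I, overnight RT, then fluorescence read.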

Test [7] relates to CP203. The test is described as above. Particulars: P. falciparum in erythrocytes, SYBR Green DNA, 72 h; series mostly up to 28.7 µM. In outline: as §1
Test [8] relates to CP291. Described as above. The note with it: P. falciparum in erythrocytes, SYBR Green DNA, 72 h; series mostly up to 28.7 µM. A digest of the protocol:
as §1

Test [9] relates to DFO2036. The test is described as above. The note with it: P. falciparum in erythrocytes, SYBR Green DNA, 72 h; series mostly up to 28.7 µM. A digest of the protocol:
as §1

Test [10] deals with DIV14. The test is described as above. The note with it: P. falciparum in erythrocytes, SYBR Green DNA, 72 h; series mostly up to 28.7 µM. In outline: as §1
The test system of test [11] is DIV17. The test is described as above. Particulars: P. falciparum in erythrocytes, SYBR Green DNA, 72 h; series mostly up to 28.7 µM. In outline:
as §1

Test [12] relates to GB4. The description is as above. Particulars: P. falciparum in erythrocytes, SYBR Green DNA, 72 h; series mostly up to 28.7 µM. A digest of the protocol:
as §1

Test [13] deals with W2. The description is as above. The note with it: P. falciparum in erythrocytes, SYBR Green DNA, 72 h; series mostly up to 28.7 µM. In outline: as §1
Test [14] in a line: Confirmation and Secondary Assay for Modulators of Hemoglobin Beta Chain Splicing at IVS2 654 locus (AID 910).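 Further: per-well total GFP intensity by laser scanning cytometry after 2-day treatment; % of control where 0% means no effect.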 In outline:
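HeLa cells stably carrying EGFP interrupted by mutant beta-globin IVS2-654 intron (CMV-driven) were treated with compound for 2 days at 37C; corrected splicing was scored as total peak GFP intensity per well (488 nm excitation, 500-520 nm emission).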

Test [15] can be described thus: Confirmation and Secondary Assay for Modulators of Hemoglobin Beta Chain Splicing at IVS2 705 locus (AID 930).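 Further: HeLa cells stably expressing the EGFP-705 splicing reporter; GFP fluorescence per well restored by corrected splicing of the IVS2-705 intron in EGFP; % of control where 0% means no effect.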 In outline: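 HeLa IVS2-705 EGFP reporter cells, 500/well, compound 2 d at 37C; correct splicing yields fluorescent EGFP. Control: 500 nM antisense PNA. Read-out: total peak GFP intensity.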
For test [16], the target named is Muscarinic acetylcholine receptor M1 (Rattus norvegicus) (UniProt P08482). Put plainly: qHTS Assay for Antagonists of Acetylcholine Muscarinic M1 Receptor: Measurement of IP-One Response (AID 944). Further: nearly all actives have a fitted effect of over 75% in size. Further: potency means the concentration at half of the fitted maximal effect. In outline:
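IP1 accumulation measured via TR-FRET between d2-IP1 and Eu-cryptate anti-IP1 antibody after carbachol (200 nM, EC80) stimulation for 30 min; rat M1-transfected CHO cells received compound 10 min before agonist.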

The nature of test [17]: NCATS anti-infectives library activity on HEK293 viability as a counter-qHTS vs the C. elegans viability qHTS (AID 1745854). Further: on the % scale 0 is the no-effect control and ±100 the full control effect. A digest of the protocol:
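Cytotoxicity counter-screen to a worm viability qHTS: CellTiter-Glo luminescence read 10 min after reagent addition. Compounds (final up to 41.7 uM, a 1:5 dilution series) incubated 24 hr at 37C with 1,500 HEK293 cells per well; digitonin control.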

Test [18] is described as follows: qHTS Assay for Identification of Small Molecule Antagonists for NFkB Signaling Pathway (AID 895; active means well fitted inhibition curve with a large enough effect in the signal ratio, with a control signal flat, not every such curve was filed as active; the % refers to the signal ratio; further: on the % scale 0 is the no-effect control and ±100 the full control effect). A digest of the protocol: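 NFkB-bla ME-180 cervical carcinoma cells with beta-lactamase reporter under NFkB response element; compounds added, then TNF alpha at 10 pM final (EC50), 5 h at 37 C. LiveBLAzer substrate 2 h, room temperature; emission 460/530 nm at 405 nm excitation.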

The nature of test [19]: qHTS Assay for Identification of Small Molecule Agonists for Thrombopoietin (TPO) Signaling Pathway (AID 917). Further: on the % scale 0 is the no-effect control and ±100 the full control effect. A digest of the protocol:
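Cell-based luciferase reporter screen. Mouse Ba/F3 line stably expressing human TPO receptor; IL-3 removed overnight before plating. Co-treatment with compound and EC50 TPO (26 pM), 24 hrs at 37 C, then luminescence.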

Test [20] can be described thus: qHTS drug screen for cell cycle checkpoint inhibitors in PARPi-resistant BRCA-mutant ovarian cancer cell lines. (AID 1963452; calls by dose curve). The note with it: PEO1/OlaR viability, CellTiter-Glo luminescence, 96 h, stronger effect = lower value. In outline:
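PEO1, PEO4 and PEO1/OlaR ovarian cancer cells, 600 per well, exposed 96 h at 37C to a dilution series. Viability read by CellTiter-Glo luminescence, normalized to DMSO and empty wells; activity summarized as Z-AUC.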

Sequence of Alpha-galactosidase A (Homo sapiens) (P06280 whole entry, looked up): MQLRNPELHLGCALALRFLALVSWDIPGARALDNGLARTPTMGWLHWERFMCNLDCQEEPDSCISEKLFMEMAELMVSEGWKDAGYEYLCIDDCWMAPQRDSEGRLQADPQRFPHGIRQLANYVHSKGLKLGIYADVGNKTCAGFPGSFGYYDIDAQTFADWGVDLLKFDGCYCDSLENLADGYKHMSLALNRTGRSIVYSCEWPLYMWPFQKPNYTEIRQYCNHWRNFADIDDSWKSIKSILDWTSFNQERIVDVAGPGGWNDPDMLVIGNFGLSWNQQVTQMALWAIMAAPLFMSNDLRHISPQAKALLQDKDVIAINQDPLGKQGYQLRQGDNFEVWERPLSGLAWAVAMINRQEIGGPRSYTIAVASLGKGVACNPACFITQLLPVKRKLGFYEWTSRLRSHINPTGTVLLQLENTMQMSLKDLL
Sequence of Muscarinic acetylcholine receptor M1 (Rattus norvegicus) (P08482 whole entry, looked up): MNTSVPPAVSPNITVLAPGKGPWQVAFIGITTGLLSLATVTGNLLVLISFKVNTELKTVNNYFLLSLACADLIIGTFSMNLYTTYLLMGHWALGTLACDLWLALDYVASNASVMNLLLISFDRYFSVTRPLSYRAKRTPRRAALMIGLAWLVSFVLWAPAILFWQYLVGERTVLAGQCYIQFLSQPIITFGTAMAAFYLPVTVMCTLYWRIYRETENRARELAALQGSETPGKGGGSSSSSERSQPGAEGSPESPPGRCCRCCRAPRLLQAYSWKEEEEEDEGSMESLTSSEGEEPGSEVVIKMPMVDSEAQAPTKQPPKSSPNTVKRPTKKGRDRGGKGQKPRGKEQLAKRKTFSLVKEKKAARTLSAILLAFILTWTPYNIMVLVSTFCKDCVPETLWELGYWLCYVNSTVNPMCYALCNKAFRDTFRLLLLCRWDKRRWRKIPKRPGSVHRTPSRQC
Sequence of Pyruvate kinase PKM (Homo sapiens) (P14618 whole entry, looked up): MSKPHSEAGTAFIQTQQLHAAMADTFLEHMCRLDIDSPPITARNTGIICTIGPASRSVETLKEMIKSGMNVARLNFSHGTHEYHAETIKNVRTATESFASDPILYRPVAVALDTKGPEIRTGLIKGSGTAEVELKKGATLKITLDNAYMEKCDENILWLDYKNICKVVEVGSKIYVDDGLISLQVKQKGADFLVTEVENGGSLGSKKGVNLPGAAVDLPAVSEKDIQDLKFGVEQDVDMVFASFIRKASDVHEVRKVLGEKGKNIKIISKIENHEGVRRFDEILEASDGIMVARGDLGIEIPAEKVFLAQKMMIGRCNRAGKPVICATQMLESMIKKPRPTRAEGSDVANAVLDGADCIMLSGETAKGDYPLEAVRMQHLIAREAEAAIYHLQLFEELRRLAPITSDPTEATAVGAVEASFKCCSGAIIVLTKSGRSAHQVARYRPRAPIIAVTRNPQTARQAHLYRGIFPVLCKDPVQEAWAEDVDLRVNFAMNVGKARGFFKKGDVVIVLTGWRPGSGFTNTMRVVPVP
Sequence of ATP-dependent 6-phosphofructokinase (Trypanosoma brucei brucei) (O15648 whole entry, looked up): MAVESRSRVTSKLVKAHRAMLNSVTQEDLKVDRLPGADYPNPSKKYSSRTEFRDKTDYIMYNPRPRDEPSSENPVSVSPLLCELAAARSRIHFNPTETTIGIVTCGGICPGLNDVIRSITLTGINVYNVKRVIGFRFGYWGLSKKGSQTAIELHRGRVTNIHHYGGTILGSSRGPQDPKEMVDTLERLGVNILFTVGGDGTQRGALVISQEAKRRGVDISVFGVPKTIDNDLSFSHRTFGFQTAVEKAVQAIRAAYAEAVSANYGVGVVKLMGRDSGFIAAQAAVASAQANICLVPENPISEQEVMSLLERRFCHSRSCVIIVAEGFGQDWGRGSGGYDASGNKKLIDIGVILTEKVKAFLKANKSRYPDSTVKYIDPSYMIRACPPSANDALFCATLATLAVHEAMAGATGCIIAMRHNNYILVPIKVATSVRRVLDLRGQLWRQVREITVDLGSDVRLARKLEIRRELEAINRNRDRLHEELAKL

Consider `CCCCCCCCCCCCCCCC(=O)O[C@H](CC(=O)O)C[N+](C)(C)C`, for which the Potency in test [1] was 5.62 µM (active). Moreover, the outcome in test [2], in test [3] and in test [4] was inactive.
On to `CC(=O)[C@H]1CC[C@H]2C3CC=C4C[C@@H](O)CC[C@]4(C)C3CC[C@]12C` (some centres undefined), for which the result in test [5] was inactive. Besides, the activity, negative = inhibition in test [6] (parasite line A) was -13% (inactive). The Potency entry in test [7], in test [8], in test [9], in [10], in [11] and in test [12] was “inactive” throughout. Moreover, the Potency entry in test [13] is “inactive”.
For the compound `C/C=C1\C2C=C(C)CC1(N)c1ccc(=O)[nH]c1C2` (centres undefined), the result in [5] was inactive. Moreover, the activity, negative = inhibition in [6] (parasite line A) was -3.71% (inactive); in test [6] (parasite line B) it was 0.727% (inactive). Further, the Potency entry in test [7], in test [8], in test [9], in test [10], in test [11] and in [12] was “inactive” each time. Further, the Potency entry in [13] was “inactive”.
With `CC1OC(OC2C(CO)OC(OC3C(CO)OC(O)C(O)C3O)C(O)C2O)C(O)C(O)C1NC1C=C(CO)C(O)C(O)C1O` (centres undefined), the call in test [14] and in test [15] was inactive.
Turning to `CC(=O)N[C@@H](C(=O)O)C(C)(C)SN=O`, the compound was called inactive in test [14], in [15] and in test [4]. Besides, the Potency result in test [1] and in test [16] was “inactive” in each case.
Turning to `OC[C@H]1NC[C@H](O)[C@@H](O)[C@H]1O`, the compound was called inactive in test [17].
With `CN1CCN2c3ccccc3Cc3ccccc3[C@@H]2C1`, the Potency entry in test [18] and in test [19] was “inactive” in each case. For the same compound, the result in test [2] and in test [3] was inactive.
As for `N[C@]1(C(=O)O)CCc2cc(C(=O)O)ccc21`, the Potency result in [18], in [19], in test [1] and in [16] was “inactive” each time. In addition, the outcome in [4] was inactive.
As for `CC(C)(C)NC[C@H](O)c1ccc(O)c(CO)c1`, the result in [14], in test [15], in test [2] and in test [4] was inactive. The Potency entry in [19] was “inactive”.
With `Cc1ccc(/C(=C/CN2CCCC2)c2ccccn2)cc1`, the Potency in test [1] was 1.26 µM (active). For the same compound, the compound was called inactive in [3] and in test [4].
As for `CCN(Cc1ccncc1)C(=O)[C@@H](CO)c1ccccc1`, the outcome in [14], in [15], in [2], in test [3] and in test [4] was inactive. The Potency result in test [19] is “inactive”.
On to `CO[C@]1(C2=NCCN2)COc2ccccc2O1`, for which, in [16], the Potency entry is “inactive”. Besides, the compound was called inactive in test [2] and in [4].
As to `Fc1ccc(C(c2ccc(F)cc2)N2CCN(C/C=C\c3ccccc3)CC2)cc1`, in test [3], the compound was called inactive.
Take `CC(C)=CCC/C(C)=C/CC/C(C)=C/CC/C(C)=C/CO`: the compound was classed as inactive in test [14] and in [15].
Consider `O=C(NC[C@H]1CCCCN1)c1cc(OCC(F)(F)F)ccc1OCC(F)(F)F`, for which the Potency result in test [19] was “inactive”. The compound was classed as inactive in [2] and in test [3].
Regarding `COc1cccc(OC)c1OCCNC[C@@H]1COc2ccccc2O1`, the Potency entry in test [18] was “inactive”. The Potency in [1] is 10 µM (active); in test [16], 17.8 µM (active). Besides, the result in test [2], in test [3] and in [4] was inactive.
Consider `COc1ccccc1N1CCN(C[C@@H](O)COc2cccc3ccccc23)CC1`, for which the Potency entry in test [19] and in test [16] was “inactive” throughout. Also, the call in test [2], in test [3] and in [4] was inactive.
For the compound `NS(=O)(=O)c1cc2c(cc1Cl)N[C@@H]([C@@H]1C[C@@H]3C=C[C@H]1C3)NS2(=O)=O`, the Potency result in [18], in test [19] and in test [1] was “inactive” throughout. In addition, the compound was classed as inactive in test [3] and in test [4].
In the case of `O=c1[nH]cnc2ccccc12`, the compound was called inactive in [17].
On to `CNC(=O)Oc1ccc2c(c1)[C@@]1(C)CCN(C)[C@@H]1N2C`, for which the Potency result in [18] and in test [19] was “inactive” each time. Moreover, the call in test [2] and in [4] was inactive.
With `COc1cc2nc(N3CCN(C(=O)[C@H]4CCCO4)CC3)nc(N)c2cc1OC`, the Potency result in [19] and in test [16] was “inactive” throughout. Moreover, in test [2], the compound was called inactive.
As for `O=C(/C=C/c1ccccc1)NC(NC(=S)Nc1cccc2cccnc12)C(Cl)(Cl)Cl` (centres undefined), in test [17], the compound was classed as inactive.
Turning to `CC(=O)C1CCC2C3CCC4=CC(=O)CCC4(C)C3CCC12C` (centres undefined), the Z-AUC is -0.653 (inactive) in [20], -0.604 in [20] (measured here: PEO1 parental Z-AUC) and -0.267 in [20] (measured here: PEO4 Z-AUC).
For `CC(C)c1cccc(O)c(=O)c1`, the outcome in [14], in [15] and in test [17] was inactive.
